Some test systems named below: NCI-H23 lung; NCI-H226 lung; NCI-H322M lung; HOP-62 NSCLC; NCI-H460 lung; HOP-92 NSCLC; NCI-H522 lung; A549/ATCC NSCLC; 786-0 renal; COLO 205 colon; DU-145 prostate; K-562 leukemia; MALME-3M melanoma; MDA-MB-231 breast; RXF 393 renal; SF-268 CNS; SF-295 CNS; SF-539 CNS; UACC-257 melanoma; M14 melanoma.
Experiment in all cases: NCI-60 one-dose screen, 48 h (100 = growth as untreated, 0 = no growth, -100 = all killed)
Details in all cases: 10 µM unless noted

This is part of a sample that, as a whole, favours compounds with a hit. Of some 83,000 tested, about 20% had one in any assay.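 Plates (96-well) were seeded with cells, treated with compound at one concentration, and incubated for 48 hours before percent growth was determined.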 Unmarked numbers belong to inactive results. The source made the active and inactive calls. How the source made its calls: active means growth percent below 10; inactive means the rest.

Regarding `CC1CN(c2oc(-c3ccccc3)nc2C#N)CC(C)O1` (centres undefined), the growth in the assay with NCI-H23 lung was 112%; in the assay on NCI-H226 lung, 92%; in the assay with NCI-H322M lung, 99.1%; with HOP-62 NSCLC, 103%; in the assay with NCI-H460 lung, 99.7%; in the assay on HOP-92 NSCLC it was 123%. The growth in the assay with NCI-H522 lung is 99.4%; in the assay on A549/ATCC NSCLC, 104%; with 786-0 renal, 99.6%; in the assay on COLO 205 colon, 116%; in the assay with DU-145 prostate, 99.7%; in the assay with K-562 leukemia, 97.6%. Moreover, the growth in the assay with MALME-3M melanoma was 102%; in the assay on MDA-MB-231 breast it was 101%; in the assay on RXF 393 renal, 104%; with SF-268 CNS, 98.2%; with SF-295 CNS, 99.1%; in the assay on SF-539 CNS, 98.6%. For the same molecule, the growth is 103% in the assay with UACC-257 melanoma and 99.3% with M14 melanoma.
As for `O=C([O][Sn]([O]C(=O)c1ccccn1)([c]1ccccc1)[c]1ccccc1)c1ccccn1`, the growth was 55.2% in the assay with NCI-H23 lung; 65.5% in the assay with NCI-H226 lung; 123% in the assay on NCI-H322M lung; 98.9% in the assay on HOP-62 NSCLC; 107% with NCI-H460 lung; 74.5% in the assay on HOP-92 NSCLC. For the same molecule, the growth is -68.7% (active) in the assay on NCI-H522 lung; 103% in the assay on A549/ATCC NSCLC; 96.2% with 786-0 renal; 77.4% in the assay with COLO 205 colon; 92.3% in the assay on DU-145 prostate; 24% with K-562 leukemia. The growth is 86.4% in the assay on MALME-3M melanoma; 87.4% in the assay with MDA-MB-231 breast; 41.7% in the assay on RXF 393 renal; 83.5% in the assay on SF-268 CNS; 127% in the assay on SF-295 CNS; 97.4% with SF-539 CNS. The results for the growth with UACC-257 melanoma and in the assay with M14 melanoma were 73.9% and 85.8%, respectively.
For the molecule `c1coc(CNc2ccnc(Nc3ccc(OCCN4CCCCC4)cc3)n2)c1`, the growth with NCI-H23 lung was 86.7%; with NCI-H226 lung, 68.1%; in the assay with NCI-H322M lung it was 101%; with HOP-62 NSCLC, 93.1%; in the assay on NCI-H460 lung it was 89.2%; with HOP-92 NSCLC, 69.5%. Besides, the growth is 85.3% in the assay on NCI-H522 lung; 92.5% with A549/ATCC NSCLC; 94.9% in the assay with 786-0 renal; 89.5% in the assay with COLO 205 colon; 91.6% with DU-145 prostate; 27.6% with K-562 leukemia. For the same molecule, the growth in the assay with MALME-3M melanoma was 110%; in the assay on MDA-MB-231 breast, 82.6%; with RXF 393 renal, 71.3%; in the assay on SF-268 CNS, 90.4%; with SF-295 CNS, 95.1%; in the assay on SF-539 CNS, 76.4%. Further, the growth with UACC-257 melanoma was 87.3%; in the assay on M14 melanoma it was 102%.
As to `Fc1ccc(-c2nc(-c3nc4ncccc4[nH]3)cc3c2[nH]c2ccccc23)cc1F`, the growth with NCI-H23 lung is 67.2%; in the assay with NCI-H226 lung it was 88.5%; in the assay with NCI-H322M lung, 64.7%; in the assay on HOP-62 NSCLC it was 78.6%; with NCI-H460 lung, 91.1%; with HOP-92 NSCLC, 70.2%. Also, the growth in the assay on NCI-H522 lung was 58.3%; with A549/ATCC NSCLC, 59%; with 786-0 renal, 95.2%; in the assay on COLO 205 colon it was 96.9%; in the assay on DU-145 prostate it was 49%; with K-562 leukemia, 78.5%. Besides, the growth was 78.5% in the assay on MALME-3M melanoma; 53.9% in the assay with MDA-MB-231 breast; 73.1% in the assay with RXF 393 renal; 71.1% with SF-268 CNS; 86.9% with SF-295 CNS; 79.6% in the assay on SF-539 CNS. Further, the growth in the assay with UACC-257 melanoma is 92.2%; in the assay with M14 melanoma, 78.8%.
For the molecule `O=C(Nc1ccc(Cl)c(Cl)c1)NS(=O)(=O)c1cnccc1Oc1ccc(F)cc1`, the growth is 39.3% in the assay with NCI-H23 lung; 74.9% with NCI-H226 lung; 89.2% in the assay on NCI-H322M lung; 80.6% in the assay with HOP-62 NSCLC; 44.6% in the assay on NCI-H460 lung; 52.7% in the assay with HOP-92 NSCLC. The growth is 20.2% with NCI-H522 lung; 28% with A549/ATCC NSCLC; 83.9% in the assay with 786-0 renal; 90.4% with COLO 205 colon; 78.5% in the assay on DU-145 prostate; 19.6% in the assay on K-562 leukemia. Moreover, the growth in the assay on MALME-3M melanoma was 41.2%; in the assay on MDA-MB-231 breast it was 93.9%; in the assay with RXF 393 renal, 38%; with SF-268 CNS it was 80.7%; in the assay with SF-295 CNS, 13.7%; with SF-539 CNS, 90.1%. In the assay on UACC-257 melanoma, the growth is -7.26% (active).
Turning to `CC(C)(C)c1[nH]nc2c1C(c1cc3ccccc3[nH]c1=O)Nc1cc(C(=O)Nc3ccc(Cl)cc3)ccc1N2` (centres undefined), the growth in the assay on NCI-H23 lung was 78.9%; with NCI-H226 lung, 105%; in the assay with NCI-H322M lung, 78.6%; with HOP-62 NSCLC, 83.6%; in the assay with NCI-H460 lung, 74.1%; in the assay on HOP-92 NSCLC, 86.1%. The growth in the assay with NCI-H522 lung is 74.5%; in the assay with A549/ATCC NSCLC, 89.6%; in the assay with 786-0 renal, 66.1%; with COLO 205 colon, 83.6%; in the assay with DU-145 prostate it was 83.8%; in the assay with K-562 leukemia, 39.2%. For the same molecule, the growth in the assay with MALME-3M melanoma is 80.6%; in the assay on MDA-MB-231 breast, 85.6%; with RXF 393 renal, 43.9%; with SF-268 CNS, 62.2%; with SF-295 CNS it was 38.5%; in the assay with SF-539 CNS, 85.8%. In addition, the growth with UACC-257 melanoma is 83.9%; in the assay with M14 melanoma, 53.5%.
With `COc1ccc2[nH]c(C(=O)OCc3ccc4c(Cl)cc(Cl)c(O)c4n3)cc2c1`, the growth was -23.9% (active) in the assay on NCI-H23 lung; -59% (active) with NCI-H226 lung; 54.3% with NCI-H322M lung; 28.2% with HOP-62 NSCLC; -35.2% (active) in the assay with NCI-H460 lung; -78.6% (active) in the assay on HOP-92 NSCLC. The growth in the assay on NCI-H522 lung was -76.8% (active); in the assay on A549/ATCC NSCLC it was 5.45% (active); in the assay on 786-0 renal, -83.1% (active); with COLO 205 colon, -75% (active); in the assay with DU-145 prostate, -98.2% (active); in the assay with K-562 leukemia, -13.7% (active). Further, the growth in the assay with MALME-3M melanoma is -79.9% (active); in the assay with MDA-MB-231 breast it was -75.9% (active); in the assay on RXF 393 renal, -93% (active); with SF-268 CNS, -72.9% (active); with SF-295 CNS, 67.8%; with SF-539 CNS it was -96.4% (active). In addition, the growth is -77.3% (active) with UACC-257 melanoma and -78.2% (active) in the assay with M14 melanoma.
For the molecule `CCN(CC)CCOc1ccc(Cl)c(C)c1`, the growth is 91.6% in the assay on NCI-H23 lung; 104% with NCI-H226 lung; 103% in the assay with NCI-H322M lung; 104% in the assay on HOP-62 NSCLC; 106% with NCI-H460 lung; 85.7% in the assay with HOP-92 NSCLC. Besides, the growth with NCI-H522 lung was 92.4%; in the assay with A549/ATCC NSCLC, 96.5%; in the assay on 786-0 renal, 99.6%; in the assay on COLO 205 colon it was 103%; with DU-145 prostate, 107%; with K-562 leukemia it was 111%. Also, the growth was 94.4% with MALME-3M melanoma; 104% in the assay with MDA-MB-231 breast; 104% in the assay on RXF 393 renal; 98% in the assay on SF-268 CNS; 118% in the assay on SF-295 CNS; 108% in the assay with SF-539 CNS. In addition, the growth in the assay with UACC-257 melanoma was 99.5%; with M14 melanoma, 103%.

Source of the values: PubChem BioAssay (NCI).
